Measured values as given in PubChem BioAssay AID504374 (National Center for Advancing Translational Sciences (NCATS), 2011).
“And” between values parts separate entries of the source, which are not always exact repeats. Equal entries are not always repeated. About 100 (6.7%) of roughly 1,500 compounds were called active. Another 7% or so got no clear call; they are omitted. Calls follow the shape of the dose curve; as a rule, active = well fitted inhibition curve with a large enough effect; inconclusive = small, poorly fitted or top-dose-only effect, or effect the other way; inactive = flat fitted curve, though single readings scatter. Shown is part of a subset that was picked to be rich in actives.

biological target: Runt-related transcription factor 1 (Homo sapiens) + Core-binding factor subunit beta (Homo sapiens) (UniProt Q01196+Q13951); assay: qHTS Assay for Compounds Blocking the Interaction Between CBF-beta and RUNX1 for the Treatment of Acute Myeloid Leukemia: Hit Validation; settings: AlphaScreen CBFb-His/RUNX1-biotin binding; series mostly up to 59.8 µM; activity, negative = inhibition: at the top concentration; also: nearly all actives have a fitted effect of over 60% in size
Sequence (Q01196 whole entry, looked up): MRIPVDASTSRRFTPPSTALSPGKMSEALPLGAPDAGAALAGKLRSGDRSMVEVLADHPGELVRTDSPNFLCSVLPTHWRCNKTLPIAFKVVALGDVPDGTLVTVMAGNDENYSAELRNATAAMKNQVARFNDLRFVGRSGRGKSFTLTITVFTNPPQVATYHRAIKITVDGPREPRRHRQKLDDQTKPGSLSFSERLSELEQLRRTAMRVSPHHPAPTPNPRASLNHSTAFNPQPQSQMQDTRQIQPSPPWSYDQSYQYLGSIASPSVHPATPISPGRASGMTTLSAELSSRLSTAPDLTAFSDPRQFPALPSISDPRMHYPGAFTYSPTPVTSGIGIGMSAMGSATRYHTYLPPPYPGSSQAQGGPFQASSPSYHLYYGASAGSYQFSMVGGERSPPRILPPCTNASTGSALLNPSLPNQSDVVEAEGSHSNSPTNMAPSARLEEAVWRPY
Sequence (Q13951 whole entry, looked up): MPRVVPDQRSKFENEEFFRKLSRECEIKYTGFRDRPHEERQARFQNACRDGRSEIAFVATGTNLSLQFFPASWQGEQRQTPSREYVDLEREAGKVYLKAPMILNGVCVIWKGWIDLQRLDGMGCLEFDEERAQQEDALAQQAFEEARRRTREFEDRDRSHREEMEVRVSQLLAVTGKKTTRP
Summary of the method: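 Compounds were added to a premixed CBF-beta-His/RUNX1-biotin complex (30 nM each, 20 min) for 15 min. Nickel and streptavidin AlphaScreen beads followed for 90 min at room temperature, with emission at 440 nm […].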
% is scaled to controls: 0 for no effect and ±100 for the full control effect; potency is read from the fitted curve at half-maximal effect.

| Compound | activity, negative = inhibition | Potency |
| --- | --- | --- |
| Cc1ccc(CN(C(=O)c2cc(=O)c3cc(C)cc(C)c3o2)C2CCS(=O)(=O)C2)cc1 (stereo not given) | 4.59% (inactive) |  |
| C=CCNC(=S)Nc1c(C(=O)OC)[nH]c2cc(OC)ccc12 | -6.58% (inactive) |  |
| O=c1[nH]nc(N/N=C/c2ccc(Cl)cc2Cl)c(=O)[nH]1 | -5.54% (inactive) |  |
| COC(=O)CNC(=O)CSc1ccccn1 | 6.43% (inactive) |  |
| COc1ccccc1NC(=S)NC1CCCCCCCCCCC1 | -2.75% (inactive) |  |
| c1ccc(-c2ccc(-c3ccccn3)s2)nc1 | 3.74% (inactive) |  |
| Cc1ccccc1-c1noc(-c2ccccc2C(=O)NCC2CCCO2)n1 (stereo not given) | -6.51% (inactive) |  |
| COc1ccccc1NC(=O)Nc1sccc1-c1nc2ccccc2s1 | -17.1% (inactive) |  |
| S=C(N/N=C/c1cccc2ccccc12)Nc1cccc(Cl)c1 | -12.9% (inactive) |  |
| O=C(O)c1cc2ccccc2cc1Nc1ccccc1 | -13.1% (inactive) |  |
| O=C1C(CCC(O)c2ccc(F)cc2)C(c2ccc(O)cc2)N1c1ccc(F)cc1 (stereo not given) |  | 15.8 µM (active) |
| CCOC(=O)N1CCN(CC(=O)Nc2sc(CC)cc2C(=O)c2ccc(OC)cc2)CC1 | -13.8% (inactive) |  |
| Cc1c(Cl)cccc1NC(=S)N(CCN(C)C)C(C)c1ccccn1 (stereo not given) |  | 4.34 µM (active) |
| CCOC(=O)/C(C#N)=C/Nc1ccccc1OC(F)(F)F | -2.36% (inactive) |  |
| O=[N+]([O-])c1ccccc1CSc1ccccn1 | 1.85% (inactive) |  |
| N#Cc1c(-c2ccccc2Cl)c2c([nH]c1=O)-c1ccccc1OC2 | 4.48% (inactive) |  |
| CCOc1ccc(N2C(=O)CC(NNc3nc4ccccc4s3)C2=O)cc1 (stereo not given) | 5.71% (inactive) |  |
| O=C(O)C1(c2ccccc2)CCN(S(=O)(=O)c2ccc(Cl)s2)CC1 | -0.0237% (inactive) |  |
| Brc1ccc(C2Nc3cccc4cccc(c34)N2)o1 |  | 14.1 µM (active) |
| Cc1ccc(C[n+]2cc(-c3ccc(Cl)cc3)n3c2CCC3)cc1 | -2.88% (inactive) |  |
| Oc1ccc(NC(=S)Nc2ccccc2)cc1 | -3.44% (inactive) |  |
| C/C(Cc1nnn(-c2cc(C)on2)n1)=N\O | -0.472% (inactive) |  |
| Nc1ccc(C(=O)C(=O)c2ccc(N)cc2)cc1 | 4.27% (inactive) |  |

| Compound | activity, negative = inhibition | Potency |
| --- | --- | --- |
| Cc1ccc(N2CC(c3nc4ccccc4n3C)CC2=O)cc1 (stereo not given) | 0.961% (inactive) |  |
| CC(C)(C)OC(=O)N1Cc2cc3ccccc3nc2C1CO (stereo not given) | -2.12% (inactive) |  |
| Cc1ccc(Cl)cc1NC(=S)N(CCN(C)C)C(C)c1ccccn1 (stereo not given) |  | 5.46 µM (active) |
| Nc1nc(CCl)nc(Nc2ccc3ccccc3c2)n1 | 3.21% (inactive) |  |
| O=C(NC(=S)NNC(=O)c1ccccc1O)c1ccco1 |  | 1.26 µM (active) |
| CC(C)(C)S(=O)(=O)/C(C#N)=C/Nc1ccccn1 | -2.32% (inactive) |  |
| CC(C)NC(=O)Nc1cccc(Cl)c1 | 1.29% (inactive) |  |
| O=c1cc2c(=O)oc3cc(O)c(O)oc3c2c(O)c1O |  | 0.447 µM (active) |
| COc1cccc(NC(=O)C(=O)NCCc2ccc(F)cc2)c1 | 5.31% (inactive) |  |
| O=C(NNC(=S)NC1CC2C=CC1C2)c1ccncc1 (stereo not given) | 8.75% (inactive) |  |
| CCN(CCS(=O)(=O)c1ccc(Cl)cc1)C(=O)Nc1ccccc1 | -4.65% (inactive) |  |
| Cc1cc(OCC(=O)c2cccc(C(F)(F)F)c2)n2cnnc2n1 | 1.34% (inactive) |  |
| Nc1ccc2nc3c(=O)[nH]c(=S)[nH]c3nc2c1 |  | 2.51 µM (active) |
| c1ccc2sc(SCSc3nc4ccccc4s3)nc2c1 | -3.42% (inactive) |  |
| CN1CCN(C(=O)Nc2cccc(-c3ccccc3)c2)CC1 | 1.01% (inactive) |  |
| NC(Cc1ccc(O)c(O)c1)C(=O)O (stereo not given) |  | 1.12 µM (active) |
| COc1ccc(NS(=O)(=O)c2ccc3c(c2)CCO3)cc1 | -11.6% (inactive) |  |
| COc1ccc(Oc2nc(-c3ccccn3)ncc2OC)cc1 |  | 12.6 µM (active) |
| COc1ccc(Oc2ncccc2[N+](=O)[O-])cc1 | -4.02% (inactive) |  |
| COC(=O)[C@H](C)NC(=O)NCc1ccccc1 | -3.2% (inactive) |  |
| Cc1cccc(C)c1NC(=S)N1CCOCC1 | 0.441% (inactive) |  |
| O=C1c2ccccc2C(=O)c2c(Nc3ccc(CCO)cc3)ccc(O)c21 |  | 0.794 µM (active) |
| Cc1onc(-c2c(F)cccc2Cl)c1C(=O)N=C(N)N1CC(C)OC(C)C1 (stereo not given) | -0.719% (inactive) |  |

| Compound | activity, negative = inhibition | Potency |
| --- | --- | --- |
| CC(C)(C)c1ccc(CCC2OCC(C[N+]3(C)CCOCC3)O2)cc1 (stereo not given) | -2.73% (inactive) |  |
| O=C(Nc1ccc(Cl)cc1)Nc1ccc(C(=O)N2CCOCC2)cc1 | -1.96% (inactive) |  |
| Cn1c(-c2ccc3ccccc3n2)[n+](C)c2ccccc21 | -16.8% (inactive) |  |
| Cc1onc(-c2c(Cl)cccc2Cl)c1NC(=O)NC1CCSC1 (stereo not given) | -3.96% (inactive) |  |
| Cn1c(=O)c2c(Nc3ccc(F)cc3)cc(=O)n(-c3ccccc3)c2n(C)c1=O | -4.15% (inactive) |  |
| N#Cc1ccc(S(=O)(=O)N2CCCN(c3ccc(C(F)(F)F)cn3)CC2)cc1 | 3.3% (inactive) |  |
| CN(C)C(=O)CSc1nnc(NC(=O)CCc2ccccc2)s1 | 5.1% (inactive) |  |
| COC(=O)c1ccc(S(=O)(=O)N(C2CCCCC2)C2CCCCC2)n1C | -5.96% (inactive) |  |
| CCN(CC)CCN1C(=O)C(=O)/C(=C(/O)c2ccc3c(c2)CC(C)O3)C1c1ccc(OC)cc1 (stereo not given) | -3.3% (inactive) |  |
| CC(=O)C1C(=O)CC(c2ccc(Cl)cc2)CC1=O (stereo not given) | -0.716% (inactive) |  |
| O=C(O)c1cnc2[nH]c3ccccc3n2c1=O | -12% (inactive) |  |
| COC(=O)c1ccc(OC)c(OC)c1Cl | -1.98% (inactive) |  |
| NNC(=O)c1ccc(Cn2cccn2)o1 | -3.9% (inactive) |  |
| c1ccc(-c2ccccn2)nc1 |  | 7.94 µM (active) |
| CC(C)(C)C(=O)Nc1ccc(NC(=O)C(C)(C)C)cc1 | 10.3% (inactive) |  |
| COCc1cc(O)c(O)c(O)c1-c1c(COC)cc(O)c(O)c1O |  | 0.631 µM (active) |
| CCOC(=O)C1=C(C)NC(C)=C(C(=O)OCC)C1 | 0.11% (inactive) |  |
| Cc1ccc(C)c(NC(=S)N(CCN(C)C)C(C)c2ccccn2)c1 (stereo not given) |  | 4.86 µM (active) |
| CSC(=Nc1ccccc1)Nc1ccccc1 | -0.945% (inactive) |  |
| O=C(O[C@@H]1OC2COC(=O)c3cc(O)c(O)c(O)c3-c3c(cc(O)c(O)c3O)C(=O)O[C@@H]([C@H]1O)[C@@H]2O)c1cc(O)c(O)c(O)c1 |  | 0.224 µM (active) |
| N#C/C(=C\c1ccc(OC(=O)c2ccccn2)cc1)C(N)=O |  | 4.34 µM (active) |
| CCOC(=O)N1CCC(NS(=O)(=O)c2ccc(C)c(Cl)c2)CC1 | -2.28% (inactive) |  |
| CC1=[N+](C)N(c2ccccc2)C(=O)C1N=C/C=C/c1ccccc1 (stereo not given) | 7.59% (inactive) |  |

| Compound | activity, negative = inhibition | Potency |
| --- | --- | --- |
| Nc1c(C(=O)NCC2CCCO2)sc2nc3c(c(-c4ccco4)c12)CC/C3=C\c1ccco1 (stereo not given) |  | 12.6 µM (active) |
| Cc1ccc2[nH]cc(CCNC(=O)/C=C/c3ccco3)c2c1 | -14.3% (inactive) |  |
| Nc1ncccc1OCc1ccc(Cl)c(Cl)c1 | -2.93% (inactive) |  |
| Cc1cc(C)n2cnnc2n1 | -3.07% (inactive) |  |
| CCC(=O)Nc1cccc(C(=O)OC)c1 | -8.54% (inactive) |  |
| CSc1ccc(NC(=O)Nc2cc(C)ccn2)cc1 | -4.53% (inactive) |  |
| O=c1c(O)cccc2cc(O)c(O)c(O)c12 |  | 447 nM (active) and 631 nM (active) |
| Cc1onc(-c2c(F)cccc2Cl)c1C(=O)N1CCSCC1 | -1.82% (inactive) |  |
| COc1ccc(/C=N/OC(=O)c2ccc(Cl)cc2)c(Cl)c1OC | -5.17% (inactive) |  |
| O=C1OCC2OC(O)C(O)C(O)C2OC(=O)c2cc(O)c(O)c(O)c2-c2c(O)c(O)c3oc(=O)c4c(c(O)c(O)c5oc(=O)c2c3c54)-c2c1cc(O)c(O)c2O (stereo not given) |  | 0.224 µM (active) |
| COc1ccc(NC(=O)CCC(=O)N/N=C/c2ccncc2)cc1 | 4.92% (inactive) |  |
| CC(C)CC1C2C(=O)N(c3ccccc3)C(=O)C2ON1c1ccccc1 (stereo not given) | 0.251% (inactive) |  |
| NCC(=O)Nc1ccc(Cl)cc1C(=O)c1ccc[nH]1 |  | 3.55 µM (active) |
| Cc1cc(C)cc(NC(=O)NCC(O)COc2ccc([N+](=O)[O-])cc2)c1 (stereo not given) | 3.3% (inactive) |  |
| Cc1ccc(Cn2c(N/N=C/c3ccncc3)nc3c2c(=O)n(C)c(=O)n3C)cc1 | -3.34% (inactive) |  |
| COc1ccc(/C=N/NC(=S)Nc2cc(C(F)(F)F)ccc2Cl)cc1 | 10.6% (inactive) |  |
| COc1ccc(/C=N/NC(=O)c2ccc3nc[nH]c3c2)cc1OC | -0.42% (inactive) |  |
| Cc1ccc(C(=O)CSc2nnc(-c3snnc3C)n2C2CC2)cc1 | 5.91% (inactive) |  |
| Cc1cccc(C)c1NC(=S)N1CC(C)OC(C)C1 (stereo not given) | -4.3% (inactive) |  |
| COCCn1c(-c2ccc(Cl)cc2)nc2oc3cc(OC)ccc3c(=O)c2c1=O | -1.81% (inactive) |  |
| COC(=O)CC1C(=O)NCCN1C(=S)Nc1ccc(F)cc1 (stereo not given) | 0.286% (inactive) |  |
| O=c1[nH]cc(I)cc1I |  | 17.3 µM (active) |
| C[N+](C)(C)CCCN(Cc1ccc2c(c1)OCO2)C(=O)NC1CCCCC1 | -8.77% (inactive) |  |

| Compound | activity, negative = inhibition | Potency |
| --- | --- | --- |
| O=C1CCCN1CCCNC(=S)Nc1ccccc1 | -7.84% (inactive) |  |
| Cc1ccccc1Nc1ncc(C#N)c(N)n1 | -0.858% (inactive) |  |
| O=c1c(-c2cc(O)c(O)c(O)c2)coc2cc(O)c(O)c(O)c12 |  | 0.447 µM (active) |
| COC(=O)c1cccnc1Oc1ccccc1 | -13.6% (inactive) |  |
| COc1cc(C2C(C#N)=C(N)OC3=C2C(=O)CC(C)(C)C3)ccc1OCCN1CCOCC1 (stereo not given) | -3.79% (inactive) |  |
| O=C(O)COCC(=O)N1CCN(C2c3ccccc3-c3ccccc32)CC1 | -2.67% (inactive) |  |
| CC(=O)Nc1ccc(OCCOc2ccc([N+](=O)[O-])cc2)cc1 | 0.185% (inactive) |  |
| CCOC(=O)N1CCC(NC(=O)CCCC(=O)O)CC1 | 6.93% (inactive) |  |
| COc1ccc(CCNC(=S)NCCc2ccc(OC)c(OC)c2)cc1OC | -3.02% (inactive) |  |
| N#CC(C#N)=Cc1ccc(OC(=O)c2ccccn2)cc1 |  | 6.12 µM (active) |
| COc1ccc(CCn2cnc3c([nH]c4ccccc43)c2=O)cc1 | -4.1% (inactive) |  |
| CC1=NN(c2ccccc2)C(=O)/C1=C/C=C/c1ccc(N(C)C)cc1 |  | 1.12 µM (active) |
| CN(C)NC(=S)NC1CCS(=O)(=O)C1 (stereo not given) | 1.34% (inactive) |  |
| CCOC(=O)c1cnc2c(C(=O)OCC)cnn2c1N | -0.993% (inactive) |  |
| CCOC(=O)N1CCc2c(sc3nc[nH]c(=O)c23)C1 | -4.17% (inactive) |  |
| O=C(O)/C=C/C(=O)Nc1ccc(Cl)cc1C(=O)c1ccccc1 | -3.57% (inactive) |  |
| CC1(C)C(CC2OCC(CN3CCCCC3)O2)[C@H]2CC[C@@H]1C2 (stereo not given in full) | -2.34% (inactive) |  |
| C=C(C)C(=O)Nc1cccnc1Oc1ccc(F)cc1 | -1.27% (inactive) |  |
| O=S(=O)(Nc1nc(SCc2ccc(Cl)cc2)n[nH]1)c1ccccc1 | -15.9% (inactive) |  |
| COC(=O)C(=Cc1ccccc1[N+](=O)[O-])C(=O)OC | -2.17% (inactive) |  |
| Cc1ccc(Cn2nc(C)cc2C(=O)Nc2ccc(Cl)cc2)cc1 | -3.08% (inactive) |  |
| NNC(=O)c1ccc(COc2ccc([N+](=O)[O-])cc2)o1 | -7.53% (inactive) |  |
| NC(=S)N/N=C/c1ncc(C(F)(F)F)cc1Cl |  | 25.1 µM (active) |
